This experiment has as its target Metabotropic glutamate receptor 7 (Rattus norvegicus) (UniProt P35400). Put plainly: glutamate curve shift by mGlu7 potentiators, cell-based, rat, GIRK per title (AID 743386). Conditions: rat mGlu7/Ga15, glutamate CRC shift, calcium; glutamate EC50 left shift; at 10 µM; stronger effect = higher value.

Sequence of Metabotropic glutamate receptor 7 (Rattus norvegicus) (P35400 whole entry, looked up): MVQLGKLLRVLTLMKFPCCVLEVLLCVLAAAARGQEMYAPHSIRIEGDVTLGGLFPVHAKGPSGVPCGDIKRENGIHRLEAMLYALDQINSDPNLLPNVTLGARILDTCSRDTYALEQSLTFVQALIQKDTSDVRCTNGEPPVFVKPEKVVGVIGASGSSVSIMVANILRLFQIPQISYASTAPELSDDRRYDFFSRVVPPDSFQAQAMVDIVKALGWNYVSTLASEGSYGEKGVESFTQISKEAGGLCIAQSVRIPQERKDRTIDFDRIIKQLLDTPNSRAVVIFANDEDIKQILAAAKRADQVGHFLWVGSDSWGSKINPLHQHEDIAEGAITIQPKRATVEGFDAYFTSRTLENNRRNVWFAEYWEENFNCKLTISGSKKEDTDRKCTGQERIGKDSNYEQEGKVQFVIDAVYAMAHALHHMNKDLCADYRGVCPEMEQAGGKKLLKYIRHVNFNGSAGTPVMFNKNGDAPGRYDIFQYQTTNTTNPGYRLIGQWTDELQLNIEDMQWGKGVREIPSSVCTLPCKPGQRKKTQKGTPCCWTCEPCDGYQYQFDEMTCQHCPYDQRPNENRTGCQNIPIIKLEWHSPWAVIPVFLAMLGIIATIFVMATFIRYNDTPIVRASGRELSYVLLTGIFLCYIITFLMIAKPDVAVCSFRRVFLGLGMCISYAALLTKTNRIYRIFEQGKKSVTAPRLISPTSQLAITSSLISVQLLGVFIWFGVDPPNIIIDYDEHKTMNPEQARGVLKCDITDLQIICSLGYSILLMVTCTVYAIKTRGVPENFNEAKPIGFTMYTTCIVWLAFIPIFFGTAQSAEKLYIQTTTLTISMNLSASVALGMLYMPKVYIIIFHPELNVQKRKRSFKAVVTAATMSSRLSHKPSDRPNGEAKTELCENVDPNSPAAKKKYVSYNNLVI

For `COC(=O)c1ccc(-n2c(C)cc(C(=O)CSc3ccc(NC(C)=O)cc3)c2C)cc1`, the fold shift is 4.91.

The values above are taken from PubChem BioAssay AID743386 (Vanderbilt Specialized Chemistry Center, 2014).
